Assay [1] concerns Wnt5a (protein binding on small-molecule microarray). Briefly: small molecules binding Wnt5a protein – biophysical, small-molecule microarray, 635/667 nm fluorescence, primary screen (AID 1142).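 Also: fluorescence read at 667 nm with signal to noise per printed feature.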 The following applies: 635 nm fluorescence, higher = more signal.
Assay [2] can be described thus: ATP-based viability of Huh7 replicon cells – cell-based, CellTiter-Glo luminescence, basal, 48 h, cytotoxicity control for HCV replication inhibitor project, primary screen (AID 1143).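 Also: Huh7 hepatoma cells carrying a hepatitis C replication reporter with no stimulus; test concentration not given here.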 The note with it: higher = more signal, called active from +8 up or from −8 down.
Assay [3] can be described thus: Pseudomonas biofilm growth suppression – PAO1 strain, BacTiter-Glo luminescence, LB-PBS, primary screen (AID 1144). The note with it: P. aeruginosa PAO1 biofilm, 12 h, higher = more signal.
A short description of assay [4]: basal CRE-LacZ reporter activity in PC12 – cell-based, unstimulated, primary screen (AID 1145). The note with it: no forskolin, luminescence, 4.5 h, higher = more signal, called active from +8 up or from −8 down.
Assay [5] in a line: forskolin-driven CRE-LacZ activity in PC12 – cell-based, CRE-LacZ reporter, forskolin-stimulated, primary screen (AID 1146).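 Also: PC12 cells with 6xCRE LacZ reporter stimulated by forskolin 10 µM; beta-galactosidase reporter signal reflecting CREB driven transcription.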 The following applies: luminescence, 4.5 h, higher = more signal, called active from +8 up or from −8 down.
The target of assay [6] is Streptavidin (Streptomyces avidinii) (UniProt P22629). The assay can be described thus: compounds binding control protein streptavidin – biophysical, small-molecule microarray, 635/667 nm fluorescence, artefact control for SMM compound annotation, primary screen (AID 1147).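 Also: signal reflects streptavidin binding to arrayed compounds as a control protein.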 The note with it: higher = more signal.
Chain of Streptavidin (Streptomyces avidinii) (P22629 whole entry, looked up): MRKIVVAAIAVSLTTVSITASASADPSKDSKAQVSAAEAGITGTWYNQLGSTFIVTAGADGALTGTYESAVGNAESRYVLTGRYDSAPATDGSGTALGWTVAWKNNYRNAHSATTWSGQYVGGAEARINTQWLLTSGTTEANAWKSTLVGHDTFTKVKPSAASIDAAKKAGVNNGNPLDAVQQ
The nature of assay [7]: probe aInhba binding on compound microarray – biochemical, small-molecule microarray, 635/667 nm fluorescence, primary screen (AID 1148).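 Also: score merges 667nm spot fluorescence with signal-to-noise for antibody binding to printed compounds.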 The note with it: higher = more signal.
The target of assay [8] is Torsin-1A (Homo sapiens) (UniProt O14656). Briefly: TOR1A wild-type binding on microarray – cell lysate, small-molecule microarray, lysate, 635/667 nm, primary screen (AID 1149). The note with it: COS7 hTOR1A-WT lysate, 635 nm fluorescence, higher = more signal.
Chain of Torsin-1A (Homo sapiens) (O14656 whole entry, looked up): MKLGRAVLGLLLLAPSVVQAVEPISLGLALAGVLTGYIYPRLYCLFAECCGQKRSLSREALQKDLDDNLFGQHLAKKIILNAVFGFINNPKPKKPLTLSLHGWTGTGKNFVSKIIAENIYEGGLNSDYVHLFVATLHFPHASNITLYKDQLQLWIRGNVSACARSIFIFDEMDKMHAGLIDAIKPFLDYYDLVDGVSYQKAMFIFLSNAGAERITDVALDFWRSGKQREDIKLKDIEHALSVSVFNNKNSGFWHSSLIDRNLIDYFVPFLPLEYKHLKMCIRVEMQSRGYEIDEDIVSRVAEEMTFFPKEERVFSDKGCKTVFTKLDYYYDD
Assay [9] shares this target. The assay can be described thus: torsin A mutant lysate binding on microarrays – cell lysate, small-molecule microarray, COS7 lysate, 635/667 nm fluorescence, primary screen (AID 1150).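 Also: score pools 667 nm emission and signal to noise measuring lysate protein binding.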 The note with it: COS7 hTOR1A mutant lysate, 635 nm fluorescence, higher = more signal.
Assay [10] concerns Sonic hedgehog protein (Shh). The assay can be described thus: Sonic hedgehog microarray binding compounds – biochemical, small-molecule microarray, 635/667 nm fluorescence, primary screen (AID 1151).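 Also: Shh protein binding to compounds spotted on small-molecule microarray slides; score combines spot fluorescence intensity with signal-to-noise across triplicate slides.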 The note with it: 635 nm fluorescence, higher = more signal.

Structures are written as SMILES. Activity calls are given as the source filed them. Unless noted, no rule for the calls is given here.

Consider `COc1ccc([C@H]2OC[C@@H]3CC4(CC=CC4)C(=O)N32)cc1`, for which the composite z-score is 0.0071 in [1]; 0.193 in assay [6]; -0.159 in assay [7]; -0.477 in the assay with Torsin-1A (Homo sapiens) [8]; -0.436 in the assay with Torsin-1A (Homo sapiens) [9]; 1.92 in assay [10]. Moreover, the z-score in assay [2] was 0.377 (inactive); in assay [3] it was 0.25 (inactive); in assay [4] it was 0.236 (inactive); in [5] it was 0.249 (inactive).

As for `C=CCNC(=O)[C@H]1[C@@H]2C(=O)O[C@@H](c3ccccc3)[C@@H](c3ccccc3)N2[C@@H](c2ccc(OCCO)cc2)[C@]12C(=O)N(C(=O)OCCOC)c1ccccc12`, the composite z-score is 0.25 in assay [1]; 0.614 in assay [6]; 0.0925 in assay [7]; 0.895 in the assay with Torsin-1A (Homo sapiens) [8]; 0.497 in the assay with Torsin-1A (Homo sapiens) [9]; 1.95 in [10]. In addition, the z-score is -2.05 (inactive) in [2], -0.478 (inactive) in assay [3], 0.802 (inactive) in [4] and 9.23 (active) in [5].

As for `[N-]=[N+]=Nc1ccccc1C[C@]1(C(=O)NCC(O)CO)N=C(c2ccc(OCCCO)cc2)O[C@H]1c1ccccc1N=[N+]=[N-]` (stereo not given in full), the composite z-score in [1] is 0.246; in assay [6], 0.0136; in assay [7] it was 0.192; with Torsin-1A (Homo sapiens) [8] it was -0.0376; in the assay with Torsin-1A (Homo sapiens) [9], 0.585; in assay [10], -0.524. In addition, the z-score in assay [2] was -3.86 (inactive); in assay [3], -0.0958 (inactive); in assay [4], 1.05 (inactive); in [5], -1.49 (inactive).

Take `C=CCN(Cc1ccccc1)C(=O)C(c1cccs1)N(CCOCCO)C(=O)/C=C\C(=O)O` (stereo not given): the composite z-score in [1] was -1.17; in [6], -1.28; in assay [7], -0.34; with Torsin-1A (Homo sapiens) [8], -3.64; in the assay with Torsin-1A (Homo sapiens) [9], -3.08; in assay [10], -0.933. In addition, the z-score in [2] was -0.247 (inactive); in assay [3], -1.93 (inactive); in assay [4], -1.58 (inactive); in [5], -0.949 (inactive).

On to `CC(C)[C@@H](CO)NC(=O)[C@H]1[C@@H](c2ccccc2)N(c2ccccc2)O[C@@H]1C`, for which the composite z-score was -0.106 in assay [1]; -0.327 in assay [6]; 0.0953 in assay [7]; -0.261 with Torsin-1A (Homo sapiens) [8]; -0.0316 in the assay with Torsin-1A (Homo sapiens) [9]; 0.463 in [10]. The z-score in [2] was -0.206 (inactive); in [3], -0.736 (inactive); in [4] it was -0.415 (inactive); in assay [5], -1.35 (inactive).

`CC1CC/C=C\[C@H]2OC34C=CCN(C(C)(C)C)C(=O)[C@H]3N(CCCCCCO)C(=O)[C@@H]4C2C(=O)O1` (stereo not given in full): the composite z-score in assay [1] is -0.293; in assay [6], -0.727; in assay [7], -0.224; with Torsin-1A (Homo sapiens) [8], -0.67; with Torsin-1A (Homo sapiens) [9] it was -0.433; in [10], 0.611. Moreover, the z-score in assay [2] is 0.553 (inactive); in [3] it was 0.0917 (inactive); in [4], 0.74 (inactive); in assay [5] it was -0.21 (inactive).

`O=C1[C@H]2C=C(Br)[C@H](C[C@@H]2OCCCCO)[C@@]12CO2`: the composite z-score is -0.0251 in assay [1]; 0.0247 in assay [6]; 0.104 in [7]; 0.411 with Torsin-1A (Homo sapiens) [8]; 0.53 with Torsin-1A (Homo sapiens) [9]; 0.31 in assay [10]. Further, the z-score was 0.722 (inactive) in assay [2], 0.56 (inactive) in [3], 0.22 (inactive) in assay [4] and 0.533 (inactive) in [5].

For the origin of these results see PubChem BioAssay.
